ERK EGF block – inhibitors of EGF-stimulated ERK signaling pathway; AID 1454; Potency, µM (top dose mostly 11.5 µM), actives largely listed as inhibitors; 130,000 compounds, 0.41% hits; HEK293-V1b, EGF-stimulated phospho-ERK AlphaScreen; active = well fitted inhibition curve with a large enough effect; also: nearly all actives have a fitted effect of over 55% in size
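Compounds are titrated over HEK293-V1b cells kept overnight in 1% FBS. After 30 min at 37C, EGF (25 nM final) triggers ERK phosphorylation for 5 min, measured by AlphaScreen in lysates.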
Of the large screens only hits and unclear results are named; the others gave an inactive call. Shown is part of a subset that was picked to be rich in hits.

Cc1ccc2c(c1)-c1c(ssc1=S)C(C)(C)N2C(=O)c1ccco1	ERK EGF block 13µM
N#CC1=C(N)N(c2ncn[nH]2)C2=C(C(=O)CCC2)C1c1ccccc1 (stereo not given)	none
COCCNC(=O)c1cnn2c(C(F)F)cc(-c3ccc(C)cc3)nc12	none
COc1ccc(/C=C/c2cc(OC)c(OC)cc2CC[N+](C)(C)C)cc1	none
COc1cc(/C=C/c2cc(C(=O)O)c3ccccc3n2)cc(OC)c1O	ERK EGF block 32µM
CCCC(=O)OCC(=O)Nc1ccc(N=Nc2ccccc2)cc1	none
COCCn1c(=O)cnc2cnc(N3CCNCC3)nc21	none
CCOC(=O)c1[nH]cnc1N=Nc1c(O)ccc2ccccc12	none
COc1cccc(CS(=O)(=O)c2nnnn2-c2ccccc2)c1	none
N#Cc1ccc(NC(=O)Nc2ccc(Oc3ccc(NC(=O)Nc4ccc(C#N)cc4)cc3)cc2)cc1	ERK EGF block 32µM
Oc1ccc2ccccc2c1N=Nc1ccccc1F	ERK EGF block 14µM
Cc1cccc(CNc2ncnc3ccc(-c4c(C)noc4C)cc23)c1	none
O=C(O)C1CCC[C@@H]2[C@@H]3CC(CN12)[C@@H]1CCCCN1C3 (stereo not given in full)	none
COc1cc(CCN2C(=O)N[C@@H](c3ccccc3)C(C(C)=O)=C2C)cc(OC)c1OC	none
CC1CC1C(=O)OCC(=O)Nc1ccccc1Oc1ccccc1 (stereo not given)	none
CN1/C(=C\C=N\O)C(C)(C)c2ccccc21	none
OC(CNCCC1C=Nc2ccccc21)Cn1c2ccc(Cl)cc2c2cc(Cl)ccc21 (stereo not given)	ERK EGF block 22.4µM
O=C(Nc1cccc(F)c1)N1CCCC2(CCN(S(=O)(=O)c3ccccc3)CC2)C1	none
COC(=O)[C@@H]1[C@@H]2C[C@H]3c4[nH]c5cc(OC)ccc5c4CCN3C[C@@H]2C[C@H](OC(=O)/C=C\c2cc(OC)c(OC)c(OC)c2)[C@H]1OC	none
COC(=O)/C(C#N)=C1/C=Cc2ccccc2N1C	none
C(=N\N1CCN(Cc2ccccc2)CC1)/c1ccccc1	none
N#Cc1ccc(NC(=O)Nc2cccc(C#N)c2)cc1	none
Cc1cccc(OCC(=O)N2CCN(c3nnc(-c4ccccc4)c4ccccc34)CC2)c1	none
Cc1nn(-c2ccccc2)c(Cl)c1/C=C1\C(=O)N(C)C(=S)N1C	none
C[C@H](NC(=O)c1[nH]cnc1C(=O)Nc1ccc(CNC(=O)OC(C)(C)C)cc1)C(=O)OCc1ccccc1	ERK EGF block 32µM
COC(=O)[C@@]1(Cc2ccc(OC)cc2)[C@@H]2C(=CC(=O)[C@H]2CC(=O)C(=O)N2CCCC2)CN1C(=O)c1ccccc1	none
COC(=O)[C@@H]1C[C@H]1[C@@H](NC(=O)c1ccc(Br)cc1)c1ccccc1	none
COC(=O)C1(C)C=C2C(=C(c3ccccc3)C(=O)C2C)CN1 (stereo not given)	none
CN1/C(=C\C=C2/SC(=S)NC2=O)C(C)(C)c2ccccc21	ERK EGF block 25.1µM
CN1/C(=C\C=C2/C(=O)Oc3ccccc3C2=O)C(C)(C)c2ccccc21	none
CC(=O)N[C@@H](C(=O)O)C(C)(C)SN=O	none
C[C@@H](NC(=O)c1nc[nH]c1C(=O)N[C@@H](Cc1ccccc1)C(=O)OCc1ccccc1)c1ccccc1	none
O=C(c1ccco1)N1CCC[C@@]2(CCN(C(c3ccccc3)c3ccccc3)C2)C1	none
COc1cc(O)c(C(CCN2CCN(c3ccccc3)CC2)c2ccc(N(C)C)cc2)c(OC)c1 (stereo not given)	ERK EGF block 18µM
COC(=O)NC(CCc1ccccc1)C(C(C)=O)C(=O)OC (stereo not given)	none
O=C(c1cc(COc2ccc3ncccc3c2)on1)N1CCCCCC1	none
CCCCCCN(C(=O)CCCCCN1C(=O)NC(c2ccc(-c3ccccc3)cc2)C(C(=O)OCc2ccccc2)=C1C)C(C(=O)NCCCC)c1ccc(OCC(=O)O)c(C(=O)O)c1 (stereo not given)	none
Cc1csc(SCc2nc3scc(-c4ccccc4)c3c(=O)[nH]2)n1	none
O=C1Nc2ccc(Br)cc2/C1=C/C1CC=CCC1 (stereo not given)	none
CC(C)[C@H](CO)Nc1nc(Nc2cccc(Cl)c2)c2ncn(C(C)C)c2n1	none
CCCCCCCCCCCCC/C=C/[C@@H](O)[C@H](CO)NCCCCCCCC	none
O=S(=O)(O)c1ccc(N=Nc2ccccc2)cc1	none
C=CCC(O)(C#Cc1ccccc1)c1ccccc1 (stereo not given)	none
N[C@@H]1C(O)OC(CO)C(O)C1O (stereo not given in full)	none
O=C(O)c1ccc(COc2ccccc2/C=C2\NC(=O)N(Cc3ccccc3)C2=O)cc1	none
COCCOC(=O)N/C=C\c1nc2ccccc2c(=O)[nH]1	none
CN1CCN([C@@H](c2ccccc2)c2ccc(Cl)cc2)CC1	none
CCCCCCN1C=CC=C/C1=C/C=C(C#N)C#N	none
CCOC(=O)C1CC(c2ccccc2)=NNC1=O (stereo not given)	none
CCCCCCCCCCCCCCCC(=O)NCC(COP(=O)([O-])OCC[N+](C)(C)C)OCC (stereo not given)	ERK EGF block 25µM
Cc1cccc(CNc2ncnc3ccc(-c4cccnc4)cc23)c1	ERK EGF block 8.91µM
NC(CCC(=O)N[C@@H](CS)C(=O)NCC(=O)O)C(=O)O (stereo not given in full)	none
Cc1c(C)n(CC(O)CNCCO)c2ccccc12 (stereo not given)	none
NC(=O)Cc1nc2scc(-c3ccccc3)c2c(=O)[nH]1	none
COc1cccc(CNC(=S)Nc2cc(C)cc(C)c2)c1	none
O=C1NC(=O)/C(=C/C(=O)N2CCOCC2)S1	none
CC(=O)O[C@@H]1C(CO[Si](C)(C)C(C)(C)C)=C(Br)C(=O)[C@@H]2O[C@]12C	none
COc1ccc(C(CCN2CCN(c3ccccc3)CC2)c2c(O)cc(OC)cc2OC)cc1 (stereo not given)	none
COc1ccc(N2CCN(C(=S)Nc3ccc(C)cc3C)CC2)cc1	none
O=C(NCCc1cn2ccccc2n1)c1cc(COc2ccc3ncccc3c2)on1	ERK EGF block 28µM
CC(C)C[C@@H](CC(=O)N[C@H](CC(=O)N[C@@H]1CCNC[C@H]1C(=O)N[C@H](CC(=O)N[C@@H](CCC(=O)O)CC(=O)O)Cc1ccccc1)C(C)C)NC(=O)[C@@H]1CCCC[C@H]1N	none
C=CCCCCCCCCCCCC(O)CC(O)CO (stereo not given) (tested in a mixture with another compound)	none
Cc1c(C)n(CC(O)CNc2ccccc2)c2ccccc12 (stereo not given)	none
Cc1ccc(O)c(C(=O)c2cc(C#N)c(=O)n(C(C)c3ccccc3)c2)c1 (stereo not given)	none
CC(C)NC(=O)N1CC[C@@]2(CCCN(C(=O)Oc3ccccc3)C2)C1	none
N#CCCCS(=O)(=O)c1nnnn1-c1ccc(F)cc1Br	none
CCCCCCCCCCCCCCCCCCOC[C@@H](O)COP(=O)([O-])OCC[N+](C)(C)C	none
Oc1ccc2ccccc2c1CN1CCN(c2ccccc2F)CC1	none
CCCN1C=CC(=CC=C(C#N)C#N)C=C1	none
COc1ccc(-c2cc(C(F)F)n3ncc(C(=O)Nc4cc(C)on4)c3n2)cc1	ERK EGF block 28µM
C=C1C[C@@]23CC4C5[C@@]6(C)C[C@H](O)C[C@@]57C2[C@H](O)[C@@H]1[C@H](O)[C@H]3[C@H]7N4C6	none
CN(C(=O)COC(=O)CNC(=O)c1ccccc1Cl)c1ccccc1	none
CSC(SC)=C(C#N)C(=O)c1ccccc1	ERK EGF block 25.1µM
COc1ccc(N2CCC(CNC(=S)Nc3cc(C)cc(C)c3)C2)cc1 (stereo not given)	ERK EGF block 14µM
CCN(CC)c1ccc(/C=N/N2CCN(Cc3ccccc3)CC2)cc1	ERK EGF block 28.2µM
CC(=O)/C=C\C1[C@]2(C)CCCC(C)(C)C2CC[C@@]1(C)O (stereo not given in full)	none
CCOc1cc(/C=C/c2cc(C(=O)O)c3ccccc3n2)ccc1OC	none

Assay outcomes from PubChem BioAssay.
